Experimental data published in PubChem BioAssay (NCATS).
Records with an inconclusive call do not appear. A call without a number means that no potency is given here. Unmarked numbers belong to inactive results. Activity calls are given as the source filed them. Calls follow the shape of the dose curve; as a rule, active = well fitted curve in the direction sought with a large enough effect; inconclusive = small, poorly fitted or top-dose-only effect, or another doubt; inactive = no such curve, though single readings can be large; an effect the other way counts as inactive or inconclusive.

Columns and labels:
[1] = target: Rap guanine nucleotide exchange factor 3 (Homo sapiens) (UniProt O95398); experiment: Confirmatory qHTS for antagonist of cAMP-regulated guanine nucleotide exchange factor 3 (EPAC1) (AID 1645880); also: nearly all actives have a fitted effect of over 55% in size; also: potency is read from the fitted curve at half-maximal effect
Procedure, shortened: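 Released BODIPY-GDP fluoresces less than Rap1-bound BODIPY-GDP; the signal is followed at 480/540 nm at 5-min intervals over 30 min, after 5 min at room temperature. Reactions contain 100 nM EPAC1, 250 nM RAP1B-BODIPY-GDP and 50 uM GDP; results are normalized to ATA and DMSO.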

[2] = target: Rap guanine nucleotide exchange factor 3 (Homo sapiens) (UniProt O95398); experiment: Confirmatory qHTS for agonist of cAMP-regulated guanine nucleotide exchange factor 3 (EPAC1) (AID 1645881);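 also: EPAC1 catalysed release of BODIPY-GDP from Rap1B seen as fluorescence loss; nearly all actives have a fitted effect of over 75% in size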
[3] = target: Rap guanine nucleotide exchange factor 4 (Homo sapiens) (UniProt Q8WZA2); experiment: Confirmatory qHTS for agonist of cAMP-regulated guanine nucleotide exchange factor 4 (EPAC2) (AID 1645884);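 also: nucleotide exchange releases bodipy-GDP from Rap1 and this lowers its fluorescence; nearly all actives have a fitted effect of over 65% in size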
[4] = target: Rap guanine nucleotide exchange factor 4 (Homo sapiens) (UniProt Q8WZA2); experiment: Confirmatory qHTS for antagonist of cAMP-regulated guanine nucleotide exchange factor 4 (EPAC2) (AID 1645885); also: nearly all actives have a fitted effect of over 25% in size; also: potency is read from the fitted curve at half-maximal effect

Sequence of Rap guanine nucleotide exchange factor 3 (Homo sapiens) (O95398 whole entry, looked up): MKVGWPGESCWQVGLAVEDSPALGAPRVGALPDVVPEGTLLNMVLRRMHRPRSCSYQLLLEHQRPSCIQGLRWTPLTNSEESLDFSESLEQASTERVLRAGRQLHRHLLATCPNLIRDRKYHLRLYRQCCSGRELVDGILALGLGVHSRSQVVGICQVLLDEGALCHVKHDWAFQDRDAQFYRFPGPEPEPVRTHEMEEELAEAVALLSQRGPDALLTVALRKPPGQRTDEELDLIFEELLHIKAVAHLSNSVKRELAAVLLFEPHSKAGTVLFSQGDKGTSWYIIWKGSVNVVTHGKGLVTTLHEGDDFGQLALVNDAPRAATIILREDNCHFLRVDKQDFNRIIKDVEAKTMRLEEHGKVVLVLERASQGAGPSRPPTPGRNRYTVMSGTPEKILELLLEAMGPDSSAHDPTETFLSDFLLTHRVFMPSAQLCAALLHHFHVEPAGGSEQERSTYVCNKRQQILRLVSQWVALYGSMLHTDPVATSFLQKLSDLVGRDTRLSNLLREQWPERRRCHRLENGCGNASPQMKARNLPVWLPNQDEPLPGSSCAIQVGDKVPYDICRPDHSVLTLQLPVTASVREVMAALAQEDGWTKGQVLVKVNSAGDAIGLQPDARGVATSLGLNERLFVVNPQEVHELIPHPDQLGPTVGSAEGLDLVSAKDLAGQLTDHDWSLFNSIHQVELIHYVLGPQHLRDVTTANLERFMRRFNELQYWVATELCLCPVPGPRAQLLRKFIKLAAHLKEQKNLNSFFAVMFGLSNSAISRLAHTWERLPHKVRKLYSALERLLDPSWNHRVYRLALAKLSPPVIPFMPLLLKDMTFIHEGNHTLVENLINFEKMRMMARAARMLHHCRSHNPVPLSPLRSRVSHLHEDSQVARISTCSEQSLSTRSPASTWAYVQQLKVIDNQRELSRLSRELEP
Sequence of Rap guanine nucleotide exchange factor 4 (Homo sapiens) (Q8WZA2 whole entry, looked up): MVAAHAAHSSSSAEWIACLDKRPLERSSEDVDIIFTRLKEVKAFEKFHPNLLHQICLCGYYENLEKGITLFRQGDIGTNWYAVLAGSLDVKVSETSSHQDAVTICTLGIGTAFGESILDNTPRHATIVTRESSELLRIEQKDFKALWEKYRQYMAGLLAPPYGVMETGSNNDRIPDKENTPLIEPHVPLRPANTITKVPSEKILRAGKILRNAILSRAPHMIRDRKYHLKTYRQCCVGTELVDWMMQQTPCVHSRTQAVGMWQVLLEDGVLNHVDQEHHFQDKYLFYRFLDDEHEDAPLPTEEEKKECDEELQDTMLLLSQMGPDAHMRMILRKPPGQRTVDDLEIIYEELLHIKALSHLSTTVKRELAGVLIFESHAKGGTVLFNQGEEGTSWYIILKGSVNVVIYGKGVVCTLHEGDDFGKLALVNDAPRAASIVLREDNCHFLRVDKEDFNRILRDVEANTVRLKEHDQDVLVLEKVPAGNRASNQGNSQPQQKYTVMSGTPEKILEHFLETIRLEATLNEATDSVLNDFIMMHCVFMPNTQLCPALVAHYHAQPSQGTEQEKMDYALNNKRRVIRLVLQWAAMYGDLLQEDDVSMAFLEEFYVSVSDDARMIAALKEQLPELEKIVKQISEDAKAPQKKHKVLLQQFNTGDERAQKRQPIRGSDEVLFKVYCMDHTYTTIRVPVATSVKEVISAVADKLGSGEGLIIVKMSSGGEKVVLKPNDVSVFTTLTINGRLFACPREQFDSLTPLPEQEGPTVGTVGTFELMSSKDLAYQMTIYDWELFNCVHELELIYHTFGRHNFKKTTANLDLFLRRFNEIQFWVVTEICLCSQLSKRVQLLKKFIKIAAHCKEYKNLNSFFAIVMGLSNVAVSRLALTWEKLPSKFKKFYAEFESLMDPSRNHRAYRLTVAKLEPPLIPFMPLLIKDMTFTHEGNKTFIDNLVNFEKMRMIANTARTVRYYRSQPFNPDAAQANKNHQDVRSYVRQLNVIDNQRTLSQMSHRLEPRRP

Cc1cccc(NC(=O)CC2Nc3cccc4cccc(c34)NC2=O)c1 (stereo not given)
Potency [1]: 75.7 µM (active) | Potency [2]: inactive | Potency [3]: inactive | Potency [4]: inactive

CC(C)N(C(=O)Nc1ccc2nsnc2c1)C(C)C
Potency [1]: 22.4 µM (active) | Potency [2]: inactive | activation [3]: 2.55% [at 17.1 µM, percent relative to cAMP agonist control] | Potency [4]: inactive

CCC(C(=O)Nc1cc(OC)ccc1OC)n1nc(-c2ccccc2)c2c(c1=O)CCCC2 (stereo not given)
Potency [1]: inactive | Potency [2]: inactive | Potency [3]: inactive | Potency [4]: inactive

CN(CC(=O)O)c1ccc(/C=C/c2ccnc3ccccc23)cc1
Potency [1]: inactive | Potency [2]: inactive | Potency [3]: inactive | Potency [4]: 55.5 µM (active)

COc1ccc(OC)c(Nc2nc3ccccc3nc2-n2nc(C)cc2C)c1
Potency [1]: inactive | Potency [2]: inactive | Potency [3]: inactive | Potency [4]: inactive

CCOC(=O)c1ccc(NC(=O)Cn2nc(C)c3nn(-c4ccc(Cl)cc4)c(C)c3c2=O)cc1
Potency [1]: inactive | Potency [2]: inactive | Potency [3]: inactive | Potency [4]: inactive

CN(Cc1cccc2ncccc12)C(=O)c1cnn(-c2nccc(-c3ccccc3F)n2)c1C1CC1
Potency [1]: inactive | Potency [2]: inactive | Potency [3]: inactive | Potency [4]: 15.6 µM (active)

COc1ccc(C(NC(C)=O)c2cc(Cl)c3cccnc3c2O)cc1 (stereo not given)
Potency [1]: inactive | Potency [2]: inactive | activation [3]: 3.14% [at 17.1 µM, percent relative to cAMP agonist control] | Potency [4]: inactive

COCCCn1c(-c2ccccc2)nc2ccccc2c1=O
Potency [1]: inactive | Potency [2]: inactive | Potency [3]: inactive | Potency [4]: inactive

COc1cccc(-c2nc3cc(SC)ccc3cc2CN(C(=O)c2csc(C)n2)C2CC2)c1
Potency [1]: inactive | Potency [2]: inactive | Potency [3]: inactive | Potency [4]: 11.1 µM (active)

c1ccc2c(N3CCCCCC3)nc(CN3CCCCC3c3nccs3)nc2c1 (stereo not given)
Potency [1]: inactive | Potency [2]: inactive | Potency [3]: inactive | Potency [4]: 13.9 µM (active)

Cn1c(O)c(N=NC(=O)c2ccccc2O)c2ccccc21
Potency [1]: 53.6 µM (active) | Potency [2]: inactive | Potency [3]: inactive | Potency [4]: inactive

COc1cc(CCN(C(=O)c2cccc(S(C)(=O)=O)c2)C(CCc2ccccc2)c2nc3ccccc3[nH]2)cc(OC)c1 (stereo not given)
Potency [1]: inactive | Potency [2]: inactive | Potency [3]: inactive | Potency [4]: inactive

CCCCCCc1ccc(N2C[C@H](Cc3ccccc3)[C@@H](CC(=O)Nc3ccccc3)C2=O)cc1
Potency [1]: inactive | Potency [2]: inactive | Potency [3]: inactive | Potency [4]: inactive

CC(c1ccc(N(C)C)cc1)c1ccnc2ccccc12 (stereo not given)
Potency [1]: inactive | Potency [2]: inactive | Potency [3]: inactive | Potency [4]: inactive

COC(=O)c1c(SC)nc2ccccc2c1OCc1ccc(Br)cc1
Potency [1]: inactive | Potency [2]: inactive | Potency [3]: inactive | Potency [4]: inactive

CC/C(=C/c1ccccc1OC)c1cc(-c2ccccc2)cc2oc3ccccc3c12
Potency [1]: inactive | Potency [2]: inactive | Potency [3]: inactive | Potency [4]: inactive

CN(C)c1ccc(/C=C/c2ccnc3ccc(F)cc23)cc1
Potency [1]: inactive | Potency [2]: inactive | Potency [3]: inactive | Potency [4]: inactive

CCC1CCCCN1CCCNC(=O)CCC(=O)N1CC(C)Oc2ccccc21 (stereo not given)
Potency [1]: inactive | Potency [2]: inactive | Potency [3]: inactive | Potency [4]: inactive

COc1ccc(C2C=C(c3ccccc3)Nc3nnnn32)cc1 (stereo not given)
Potency [1]: inactive | Potency [2]: inactive | Potency [3]: inactive | Potency [4]: inactive

C/C(CC(=O)Nc1ccc2ccccc2c1)=N\NC(=O)c1cnccn1
Potency [1]: inactive | Potency [2]: inactive | Potency [3]: inactive | Potency [4]: inactive

CC(=O)Nc1ccc(SC[C@H](C)CN2CC[C@H](C(C)(C)C)CCC2=O)cc1
Potency [1]: inactive | Potency [2]: inactive | Potency [3]: inactive | Potency [4]: 44.1 µM (active)

CC(=O)NC(c1ccc2ccccc2c1)c1ccc2cccnc2c1O (stereo not given)
Potency [1]: inactive | Potency [2]: inactive | Potency [3]: inactive | Potency [4]: 10.7 µM (active)

COc1ccc(CNC(=O)[C@@H]2CC=C[C@@H]3CCN(Cc4ccccc4)C(=O)[C@@H]32)cc1
Potency [1]: inactive | Potency [2]: inactive | Potency [3]: inactive | Potency [4]: inactive

COc1ccc(N2CCN(C3CCCCC3NS(=O)(=O)c3ccccc3)CC2)cc1 (stereo not given)
Potency [1]: inactive | Potency [2]: inactive | Potency [3]: inactive | Potency [4]: 16.9 µM (active)

Cc1cccc(C2c3[nH]c4ccccc4c3CCN2Cc2cccn2-c2ncccn2)c1 (stereo not given)
Potency [1]: inactive | Potency [2]: inactive | activation [3]: -1.28% [at 17.1 µM, percent relative to cAMP agonist control] | Potency [4]: inactive

Cc1cc(C)c(S(=O)(=O)N2CCCCC2CCNC(=O)C(=O)NCC2CCCO2)c(C)c1 (stereo not given)
Potency [1]: inactive | Potency [2]: inactive | activation [3]: 2.27% [at 17.1 µM, percent relative to cAMP agonist control] | Potency [4]: inactive

COc1cc(/C=N/NC(=O)c2ccccc2)ccc1O
Potency [1]: inactive | Potency [2]: inactive | Potency [3]: inactive | Potency [4]: inactive

CC1Oc2ccc(C#N)cc2N(Cc2ccccc2OC(F)(F)F)C1=O (stereo not given)
Potency [1]: inactive | Potency [2]: inactive | activation [3]: 4.28% [at 17.1 µM, percent relative to cAMP agonist control] | Potency [4]: inactive

CC(C)C[C@H](NC(=O)[C@H](Cc1ccccc1)n1c(=O)[nH]c2ccccc2c1=O)C(=O)N1CCC(C(=O)O)CC1
Potency [1]: inactive | Potency [2]: inactive | Potency [3]: inactive | Potency [4]: inactive
